# Experimental data reported in PubChem BioAssay (NCATS).
# Records with an inconclusive call do not appear. Entries that show only a call come without a potency. The source made the active and inactive calls. Unless noted, the call rests on the fitted dose curve; in most records, active means well fitted cell-killing curve with a large enough effect; inconclusive means small, poorly fitted or top-dose-only effect; inactive means flat fitted curve, though single readings scatter.
# What was measured:
# [1] = Cell Viability - LYMP2-019 (AID 973); further: nearly all actives have a fitted effect of over 55% in size
# Summary of the method: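 AC50 values come from Hill-equation fits of luminescent intracellular ATP (CellTiter-Glo, 30 min, room temperature) following 24 h compound exposure at 37 C. Cells: LYMP2-019 lymphoblastoid line, 2500 per well, in complete culture medium.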
# [2] = Cell Viability - LYMP2-021 (AID 974); further: nearly all actives have a fitted effect of over 55% in size
# Summary of the method: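 AC50 values come from Hill-equation fits to CellTiter-Glo luminescence (ATP content), read after 24 hour compound exposure at 37 C of 2500 LYMP2-021 lymphoblastoid cells/well; tetraoctylammonium bromide as positive control.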
# [3] = Cell Viability - LYMP2-023 (AID 975);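 further: cellular ATP measured by luciferase luminescence as viability proxy; series mostly up to about 92 µM; nearly all actives have a fitted effect of over 55% in size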
# Summary of the method: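 Intracellular ATP, read by CellTiter-Glo luminescence, reports viability after 24 hr compound exposure at 37 C. 2500 lymphoblastoid cells/well (LYMP2-023) seeded 5 hr beforehand; Hill fits give AC50; positive control tetraoctylammonium bromide.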
# [4] = Cell Viability - LYMP2-025 (AID 976); further: series mostly up to about 92 µM
# Summary of the method: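 Cytotoxicity read as loss of intracellular ATP (luciferase luminescence) after 24 h compound treatment at 37 C. Uses LYMP2-025 lymphoblastoid cells in 1536-well format; Hill-equation modelling gives AC50; tetraoctylammonium bromide as positive control.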
# [5] = Cell Viability - LYMP2-006 (AID 978); further: series mostly up to about 92 µM; nearly all actives have a fitted effect of over 60% in size
# Summary of the method: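 Human lymphoblastoid cells, 2500 per well, were preincubated 5 hr at 37 C, then exposed to compounds for 24 hr at 37 C in complete medium. Viability was read as intracellular ATP by CellTiter-Glo luminescence; AC50 from Hill-equation fits of qHTS concentration-response data.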
# [6] = Cell Viability - LYMP2-007 (AID 979);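 further: cells exposed to compound for 24 h before reading; nearly all actives have a fitted effect of over 60% in size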
# Summary of the method: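 AC50 values come from Hill-equation fits of luminescent intracellular ATP (CellTiter-Glo, 30 min, room temperature) following 24 h compound exposure at 37 C. Cells: LYMP2-007 lymphoblastoid line, 2500 per well, in complete culture medium.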
# [7] = Cell Viability - LYMP2-008 (AID 980); further: nearly all actives have a fitted effect of over 60% in size
# Summary of the method: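 Cytotoxicity determined from ATP-dependent luciferase luminescence (CellTiter-Glo) following 24 h compound exposure of human lymphoblastoid LYMP2-008 cells at 37 C. Concentration-response data fitted to the Hill equation to give AC50.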
# [8] = Cell Viability - LYMP2-010 (AID 981); further: nearly all actives have a fitted effect of over 55% in size
# Summary of the method: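 CellTiter-Glo ATP luminescence measured cytotoxicity after 24 h compound exposure at 37 C. LYMP2-010 cells were seeded at 2500/well, with tetraoctylammonium bromide as control; concentration-response curves gave AC50 values by the Hill equation.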
# [9] = Cell Viability - LYMP2-012 (AID 982)
# [10] = Cell Viability - LYMP2-014 (AID 983); further: series mostly up to about 92 µM; nearly all actives have a fitted effect of over 50% in size
# Summary of the method: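 Intracellular ATP loss, read by luciferase luminescence, measures acute cytotoxicity after 24 h compound exposure of lymphoblastoid LYMP2-014 cells (2500/well, 37 C). Concentration-response data fitted to the Hill equation for AC50.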
# [11] = Cell Viability - LYMP2-016 (AID 984); further: nearly all actives have a fitted effect of over 55% in size
# Summary of the method: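 Human lymphoblastoid cells (LYMP2-016), 2500/well in complete medium, preincubated 5 hr at 37 C, then compound-treated 24 hr at 37 C. Intracellular ATP read by CellTiter-Glo luminescence after 30 min at room temperature; AC50 from Hill-equation concentration-response fits.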
# [12] = Cell Viability - LYMP2-018 (AID 985); further: nearly all actives have a fitted effect of over 50% in size
# Summary of the method: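 Viability read as CellTiter-Glo luminescence (cellular ATP) after 24 hr compound exposure at 37 C of 2500 LYMP2-018 lymphoblastoid cells/well, pre-plated 5 hr. Hill-equation modelling gave AC50.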
# [13] = Cell Viability - LYMP2-020 (AID 986)
# Summary of the method: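 Cytotoxicity in qHTS format: luminescent ATP readout from CellTiter-Glo after 24 h compound exposure at 37 C in complete medium. LYMP2-020 lymphoblastoid cells were seeded at 2500/well; concentration-response data fitted to the Hill equation for AC50.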
# [14] = Cell Viability - LYMP2-022 (AID 987); further: nearly all actives have a fitted effect of over 55% in size
# Summary of the method: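 Cytotoxicity read as decreased cellular ATP (CellTiter-Glo luminescence, 30 min room temperature) after 24 hours compound exposure of 2500 lymphoblastoid LYMP2-022 cells/well at 37 C. Concentration-response data fitted with standard Hill equation for AC50.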
# [15] = Cell Viability - LYMP2-024 (AID 988); further: nearly all actives have a fitted effect of over 60% in size
# Summary of the method: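 Cytotoxicity was taken as a decrease in ATP (CellTiter-Glo luminescence) after 24 hr compound exposure at 37 C of LYMP2-024 lymphoblastoid cells, 2500 cells/well. Concentration-response data were fitted to the Hill equation to give AC50.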
# [16] = Cell Viability - LYMP1-002 - Assay at 24 hr (AID 993)
# Summary of the method: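 qHTS cytotoxicity at 24 h: CellTiter-Glo ATP luminescence in lymphoblastoid line LYMP1-002 incubated with compound at 37 °C. Concentration-response modeled with the Hill equation for AC50; tetraoctylammonium bromide served as positive control.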
# [17] = Cell Viability - LYMP1-002 - Assay at 40 hr (AID 994); further: nearly all actives have a fitted effect of over 60% in size
# Summary of the method: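 Cytotoxicity was read as loss of cellular ATP (CellTiter-Glo luminescence) after 40 hr compound exposure at 37 C of 2500 LYMP1-002 lymphoblastoid cells per well. Concentration-response data were fitted with the standard Hill equation to give AC50.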
# [18] = molecular target: Bile acid receptor (Homo sapiens) (UniProt Q96RI1); experiment: qHTS assay for small molecule antagonists of farnesoid X receptor signaling (AID 588526; calls by dose curve)
# Chain of Bile acid receptor (Homo sapiens) (Q96RI1 whole entry, looked up): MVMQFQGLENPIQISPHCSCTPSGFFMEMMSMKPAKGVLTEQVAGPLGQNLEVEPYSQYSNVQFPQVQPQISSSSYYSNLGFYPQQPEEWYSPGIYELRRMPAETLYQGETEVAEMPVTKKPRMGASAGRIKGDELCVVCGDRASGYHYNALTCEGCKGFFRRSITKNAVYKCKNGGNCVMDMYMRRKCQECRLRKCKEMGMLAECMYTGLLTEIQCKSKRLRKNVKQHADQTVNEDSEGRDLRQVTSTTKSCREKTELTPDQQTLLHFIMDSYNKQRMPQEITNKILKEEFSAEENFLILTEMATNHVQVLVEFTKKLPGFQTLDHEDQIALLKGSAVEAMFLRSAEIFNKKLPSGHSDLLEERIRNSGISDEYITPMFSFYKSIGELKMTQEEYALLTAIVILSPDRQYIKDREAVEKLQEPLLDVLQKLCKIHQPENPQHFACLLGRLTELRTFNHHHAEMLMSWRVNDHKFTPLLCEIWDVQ
# Summary of the method: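 Beta-lactamase reporter antagonist mode: HEK293T FXR-UAS-bla cells, titrated compound, CDCA stimulation, 16 h 37 C, CCF4 dye 2 h RT. Data normalized to CDCA 50 uM and DMSO; Hill-fit IC50.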
# [19] = molecular target: Glucocorticoid receptor (Homo sapiens) (UniProt P04150); experiment: qHTS assay for small molecule agonists of glucocorticoid receptor signaling (AID 588532; active means well fitted curve in the direction sought with a large enough effect in the signal ratio, with a control signal flat; the % refers to the signal ratio); conditions: HeLa MMTV-bla, beta-lactamase ratio, agonist, 18 h; stronger effect = higher value; percent of dexamethasone control, DMSO zero
# Chain of Glucocorticoid receptor (Homo sapiens) (P04150 whole entry, looked up): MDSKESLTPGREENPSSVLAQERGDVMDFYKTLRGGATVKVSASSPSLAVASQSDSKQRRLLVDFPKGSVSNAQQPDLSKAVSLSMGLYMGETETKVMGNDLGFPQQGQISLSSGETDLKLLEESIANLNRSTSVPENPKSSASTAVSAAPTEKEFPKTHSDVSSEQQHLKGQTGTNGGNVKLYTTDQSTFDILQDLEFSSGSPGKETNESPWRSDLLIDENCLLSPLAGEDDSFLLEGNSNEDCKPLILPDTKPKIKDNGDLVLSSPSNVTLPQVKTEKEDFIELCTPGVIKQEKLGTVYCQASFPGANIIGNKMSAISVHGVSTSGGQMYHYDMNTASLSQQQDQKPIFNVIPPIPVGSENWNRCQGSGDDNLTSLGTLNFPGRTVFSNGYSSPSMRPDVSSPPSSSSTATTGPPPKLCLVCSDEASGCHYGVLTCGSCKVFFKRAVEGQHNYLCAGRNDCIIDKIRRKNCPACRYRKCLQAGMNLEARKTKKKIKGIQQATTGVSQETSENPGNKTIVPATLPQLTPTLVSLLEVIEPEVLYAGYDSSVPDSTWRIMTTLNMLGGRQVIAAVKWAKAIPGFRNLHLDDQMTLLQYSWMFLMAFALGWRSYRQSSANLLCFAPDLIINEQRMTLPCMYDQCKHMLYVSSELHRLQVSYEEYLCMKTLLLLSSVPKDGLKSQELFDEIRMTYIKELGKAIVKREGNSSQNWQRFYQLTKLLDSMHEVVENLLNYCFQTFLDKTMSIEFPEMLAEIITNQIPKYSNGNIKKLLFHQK
# Summary of the method: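 Quantitative HTS using CellSensor MMTV-bla HeLa cells in charcoal/dextran-treated serum; compounds tested up to 92 uM. After 18 h at 37 C, CCF4 dye reported reporter induction.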
# [20] = qHTS assay for small molecule antagonists of peroxisome proliferator-activated receptor delta signaling (AID 588535; active means well fitted inhibition curve with a large enough effect in the signal ratio, with a control signal flat, not every such curve was filed as active; the % refers to the signal ratio;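 on max response: cells co-treated with a PPAR-delta agonist as stimulator during compound exposure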); conditions: HEK293T PPARd-UAS-bla, beta-lactamase FRET ratio, 18 h; 460 nm channel
# Summary of the method: (§1)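 Titrations were run on PPAR-delta-UAS-bla HEK293T cells in charcoal/dextran-stripped serum, incubated 18 h at 37 C. CCF4 fluorescence (460/530 nm) after 2 h RT; Hill equation yields IC50 and maximal response.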
# [21] = molecular target: Peroxisome proliferator-activated receptor delta (Homo sapiens) (UniProt Q03181); experiment: as above
# Chain of Peroxisome proliferator-activated receptor delta (Homo sapiens) (Q03181 whole entry, looked up): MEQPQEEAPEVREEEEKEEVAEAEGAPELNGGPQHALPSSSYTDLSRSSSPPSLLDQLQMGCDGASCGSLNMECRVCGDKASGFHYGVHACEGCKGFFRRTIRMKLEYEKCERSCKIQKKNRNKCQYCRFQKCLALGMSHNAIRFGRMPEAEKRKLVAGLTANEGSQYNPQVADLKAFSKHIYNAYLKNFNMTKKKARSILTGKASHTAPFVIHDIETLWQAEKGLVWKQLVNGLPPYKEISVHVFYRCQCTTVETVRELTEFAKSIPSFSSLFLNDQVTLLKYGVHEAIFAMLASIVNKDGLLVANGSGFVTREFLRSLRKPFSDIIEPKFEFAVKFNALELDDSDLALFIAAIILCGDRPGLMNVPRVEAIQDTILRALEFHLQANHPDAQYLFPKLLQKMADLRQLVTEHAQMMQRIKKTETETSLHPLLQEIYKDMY
# Summary of the method: as §1
structure (smiles),measurement,setting,value
CCCCCC/C(C=O)=C\c1ccccc1,Potency,[1],inactive
same,Potency,[2],inactive
same,Potency,[3],inactive
same,Potency,[4],inactive
same,Potency,[5],inactive
same,Potency,[6],inactive
same,Potency,[7],inactive
same,Potency,[8],inactive
same,Potency,[9],inactive
same,Potency,[10],inactive
same,Potency,[11],inactive
same,Potency,[12],inactive
same,Potency,[13],inactive
same,Potency,[14],inactive
same,Potency,[15],inactive
same,Potency,[16],inactive
same,Potency,[17],inactive
same,Potency,[18],inactive
same,activation,[19],-2.77% (inactive)
same,max response,[20],24.4%
same,outcome,[21],inactive
